Results taken from paper PMC6212790, “How bacterial xenogeneic silencer rok distinguishes foreign from self DNA in its resident genome”.
Whole data set: some 33,000 sequences, median “e-score” near -0.037, cut for the highest 2% near 0.34. The sample as a whole holds a higher share of the highest values than the screen did.

Target: T1, GST-Rok (full length) (Bacillus subtilis subsp. subtilis str. …, UniProt O34857 1-191)
T1 sequence: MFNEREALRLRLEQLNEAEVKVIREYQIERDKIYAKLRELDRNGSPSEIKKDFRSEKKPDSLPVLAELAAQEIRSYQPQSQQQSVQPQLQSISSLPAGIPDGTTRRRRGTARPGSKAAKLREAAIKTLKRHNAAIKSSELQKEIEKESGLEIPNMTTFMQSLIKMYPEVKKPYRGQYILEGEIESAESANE
Experiment: protein binding microarray; Rok is a gene silencer of Bacillus subtilis; high values mean tight binding
Settings: protein: recombinant; tags: GST (pTH5325, pDEST15-Magic modified); dsDNA, one strand shown
Method in brief: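 Every oligonucleotide joins a 25-mer constant primer to a 35-mer variable part drawn from a de Bruijn sequence of order 10, so each non-palindromic 8-mer appears at least 32 times and each palindromic 8-mer 16 times. The preference for every 8-mer is reported as a unitless, rank-based enrichment score (E-score). This score spans 0.5 for the most favored 8-mer to −0.5 for the most disfavored.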

Row | Sequence | binding signal [E-score]
1 | GAGCTATA | 0.145
2 | AGGAGGAA | -0.159
3 | ATTTACTC | 0.0747
4 | AATATTGA | 0.287
5 | CTAACTAC | 0.397
6 | ATAGCAGA | 0.144
7 | ATATTCTC | 0.277
8 | ACGAGCTA | -0.107
9 | AGGTTTAA | 0.00862
10 | GATAGATC | 0.273
11 | GTTGGCGA | -0.0273
12 | CCTAGGTA | 0.0506
13 | CGATCTAA | -0.00615
14 | AGCTACAT | 0.364
15 | TAGAAATA | 0.409
16 | CCATATAG | 0.0758
17 | TAGTAACA | 0.366
18 | GACTTCTA | 0.0634
19 | GATACAGA | -0.0115
20 | ACAAATAT | 0.402
21 | AAGTATAT | 0.348
22 | CATACATC | 0.158

Row | Sequence | binding signal [E-score]
23 | ATTTATAC | 0.356
24 | CTAAATAG | 0.172
25 | GACCATAA | -0.0227
26 | TACTTCGA | 0.332
27 | CGGCAACA | -0.0449
28 | CGAAATTA | 0.269
29 | AAAATTTA | 0.293
30 | AATAGAGA | 0.239
31 | AGAGTGGA | -0.109
32 | CTATTTAC | 0.342
33 | ACAACTCA | 0.097
34 | GCGTGAAC | 0.00198
35 | AGGATTCA | -0.117
36 | GTACCTGA | 0.102
37 | AGTACAAG | 0.217
38 | CATTAGGC | -0.146
39 | CCGCACCA | -0.082
40 | GCCATTCA | 0.0688
41 | AAGATTAG | 0.197
42 | AAATATAG | 0.317
43 | TCCGGTAA | 0.0305
44 | ATAGAAGC | 0.307

Row | Sequence | binding signal [E-score]
45 | AACTATCG | 0.316
46 | CGCGGCAA | 0.00655
47 | AAACTAGC | 0.362
48 | GATAGCTA | 0.35
49 | CGGTAAAA | 0.278
50 | ACCAATCC | 0.0382
51 | CGTCACAA | -0.0647
52 | CCATTTAC | 0.0848
53 | CGGCGAAG | 0.0313
54 | ATACTAGA | 0.349
55 | ACTAGTCA | 0.352
56 | GAATGTAA | 0.21
57 | CTATTTAA | 0.0252
58 | AAAATAAA | 0.199
59 | CAGTGCGG | -0.0903
60 | AGATTAAC | 0.181
61 | AAGTAGAC | 0.00429
62 | ATTGATTC | 0.127
63 | ACTTGTAC | 0.345
64 | TAATACTA | 0.419
65 | AGGCGCTA | -0.15
66 | CCAAACTC | -0.0373

Row | Sequence | binding signal [E-score]
67 | ACGGAAAC | -0.0398
68 | AGATAGAC | 0.108
69 | CGAGTAGA | 0.0915
70 | AGTAATAT | 0.402
71 | CCTCACAG | -0.0675
72 | GCTGTAAA | 0.151
73 | ACAGAACC | -0.171
74 | GAAAATAC | 0.351
75 | CATTACCA | 0.14
76 | AAATGATA | 0.37
77 | TACTAAAA | 0.434
78 | CTAAATAC | 0.351
79 | ATAGGTAC | 0.219
80 | AAACTACA | 0.408
81 | CTCTATAA | 0.0692
82 | ATATTCAT | 0.319
83 | ATAGAATG | 0.181
84 | ATCGATAC | 0.213
85 | ATATACAT | 0.302
86 | CGGAAATC | 0.0575
87 | GTACTAAA | 0.241
88 | CCAAACCA | -0.0489
